Laboratory results taken from article PMC7862700, “An all-to-all approach to the identification of sequence-specific readers for epigenetic DNA modifications on cytosine”.

Assays:
Assay in all cases: DAPPL (digital affinity profiling via proximity ligation, sequencing); 10 mM Tris-HCl pH 7.5, 50 mM NaCl, 1 mM DTT, 4% glycerol, room temperature, 30 min; GST-TFs on glutathione beads, 16-mer random dsDNA library, 0.1% formaldehyde crosslink after washing; high values mean tight binding
Conditions in all cases: protein: recombinant; tags: N-terminal GST; dsDNA, one strand shown
[1] = molecular target: T1, ELK1 (Homo sapiens, UniProt P19419 1-428)
T1 sequence: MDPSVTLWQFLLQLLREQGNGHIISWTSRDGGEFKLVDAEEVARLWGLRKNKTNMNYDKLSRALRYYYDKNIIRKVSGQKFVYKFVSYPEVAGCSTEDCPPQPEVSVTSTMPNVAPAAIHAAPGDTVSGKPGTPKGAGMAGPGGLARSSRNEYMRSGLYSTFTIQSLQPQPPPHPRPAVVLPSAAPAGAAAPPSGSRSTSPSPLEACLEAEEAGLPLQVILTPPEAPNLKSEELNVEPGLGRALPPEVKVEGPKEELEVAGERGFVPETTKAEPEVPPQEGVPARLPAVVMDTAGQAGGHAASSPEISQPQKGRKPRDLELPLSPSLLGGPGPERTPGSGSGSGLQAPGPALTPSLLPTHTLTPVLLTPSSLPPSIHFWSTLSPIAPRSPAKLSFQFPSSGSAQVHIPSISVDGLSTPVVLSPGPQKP
How it was run: (§1)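 Human transcription factors were made in yeast as GST fusions, captured on glutathione beads and barcoded with DNA. With a tag-only sample included, the pool was incubated with 200 nmole of a random double-stranded 16-mer DNA library in Tris/NaCl/DTT/glycerol buffer at room temperature for 30 min, then crosslinked with 0.1% formaldehyde after washing, ligated by proximity, amplified and sequenced. For binding signal, each hexamer's read frequency for a factor is divided by its frequency for the tag-only sample.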

[2] = molecular target: T2, GABPA (Homo sapiens, UniProt Q06546 1-454)
T2 sequence: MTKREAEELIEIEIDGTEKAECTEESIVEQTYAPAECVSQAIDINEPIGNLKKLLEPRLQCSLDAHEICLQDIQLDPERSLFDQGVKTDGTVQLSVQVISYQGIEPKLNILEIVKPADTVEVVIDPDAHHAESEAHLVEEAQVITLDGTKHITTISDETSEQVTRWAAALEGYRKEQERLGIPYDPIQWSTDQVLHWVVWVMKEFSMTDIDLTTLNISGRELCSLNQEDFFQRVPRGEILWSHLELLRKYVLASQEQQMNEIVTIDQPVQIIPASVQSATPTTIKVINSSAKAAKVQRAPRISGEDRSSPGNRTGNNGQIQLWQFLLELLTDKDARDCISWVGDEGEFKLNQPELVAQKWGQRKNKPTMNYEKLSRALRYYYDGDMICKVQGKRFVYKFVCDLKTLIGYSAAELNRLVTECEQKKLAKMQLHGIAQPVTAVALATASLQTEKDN
How it was run: as §1

[3] = molecular target: T3, ERG (Homo sapiens, UniProt P11308 1-479)
T3 sequence: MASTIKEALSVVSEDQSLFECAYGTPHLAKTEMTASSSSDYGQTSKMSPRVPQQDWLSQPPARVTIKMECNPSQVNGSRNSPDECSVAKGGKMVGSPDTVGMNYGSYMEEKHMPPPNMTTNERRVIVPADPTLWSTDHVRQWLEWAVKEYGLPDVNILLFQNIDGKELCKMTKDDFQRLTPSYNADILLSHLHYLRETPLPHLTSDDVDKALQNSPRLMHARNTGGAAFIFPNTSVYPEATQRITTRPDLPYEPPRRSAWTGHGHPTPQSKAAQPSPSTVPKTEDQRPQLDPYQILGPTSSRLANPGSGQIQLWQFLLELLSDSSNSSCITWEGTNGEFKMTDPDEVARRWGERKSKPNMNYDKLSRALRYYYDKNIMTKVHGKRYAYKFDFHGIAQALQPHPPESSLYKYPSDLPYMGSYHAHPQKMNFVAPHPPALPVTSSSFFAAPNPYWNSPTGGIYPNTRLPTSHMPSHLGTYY
How it was run: as §1

[4] = molecular target: SPIB (Homo sapiens, UniProt Q01892 1-262)
Chain of SPIB (Q01892 whole entry): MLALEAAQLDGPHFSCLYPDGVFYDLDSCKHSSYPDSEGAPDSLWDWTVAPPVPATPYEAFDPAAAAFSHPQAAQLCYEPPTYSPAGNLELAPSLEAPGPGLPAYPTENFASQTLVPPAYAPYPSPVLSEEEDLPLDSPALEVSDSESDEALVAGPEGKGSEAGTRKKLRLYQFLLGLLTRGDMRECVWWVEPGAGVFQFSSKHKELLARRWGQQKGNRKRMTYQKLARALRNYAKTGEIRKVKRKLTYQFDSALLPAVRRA
How it was run: as §1

[5] = molecular target: T4, SPIC (Homo sapiens, UniProt Q8N5J4 1-248)
T4 sequence: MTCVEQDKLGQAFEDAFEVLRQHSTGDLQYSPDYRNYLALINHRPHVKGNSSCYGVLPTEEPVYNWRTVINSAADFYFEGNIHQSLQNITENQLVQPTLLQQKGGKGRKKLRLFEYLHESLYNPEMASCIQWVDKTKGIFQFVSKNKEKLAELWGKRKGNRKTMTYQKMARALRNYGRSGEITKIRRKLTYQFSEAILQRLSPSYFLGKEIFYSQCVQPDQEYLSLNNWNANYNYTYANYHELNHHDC
How it was run: as §1

[6] = molecular target: ELF4 (Homo sapiens, UniProt Q99607 1-663)
Chain of ELF4 (Q99607 whole entry): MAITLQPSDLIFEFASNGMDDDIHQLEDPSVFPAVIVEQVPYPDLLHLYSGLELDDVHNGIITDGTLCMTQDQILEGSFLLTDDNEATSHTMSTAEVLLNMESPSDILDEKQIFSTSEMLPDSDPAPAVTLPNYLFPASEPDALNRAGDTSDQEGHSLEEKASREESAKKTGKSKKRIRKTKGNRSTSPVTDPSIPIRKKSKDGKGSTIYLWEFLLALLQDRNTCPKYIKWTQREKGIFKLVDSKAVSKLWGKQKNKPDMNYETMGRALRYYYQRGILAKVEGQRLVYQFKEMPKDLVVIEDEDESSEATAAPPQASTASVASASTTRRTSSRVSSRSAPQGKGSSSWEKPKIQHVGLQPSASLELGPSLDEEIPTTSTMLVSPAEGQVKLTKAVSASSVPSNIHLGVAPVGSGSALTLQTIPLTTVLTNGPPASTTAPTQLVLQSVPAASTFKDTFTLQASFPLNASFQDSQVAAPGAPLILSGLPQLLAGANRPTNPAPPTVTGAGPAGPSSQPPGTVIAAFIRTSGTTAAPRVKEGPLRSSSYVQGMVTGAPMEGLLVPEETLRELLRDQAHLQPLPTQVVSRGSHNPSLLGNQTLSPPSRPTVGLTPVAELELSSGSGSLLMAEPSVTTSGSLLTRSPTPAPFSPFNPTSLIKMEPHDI
How it was run: as §1

[7] = molecular target: ETV1 (Homo sapiens, UniProt P50549 1-477)
Chain of ETV1 (P50549 whole entry): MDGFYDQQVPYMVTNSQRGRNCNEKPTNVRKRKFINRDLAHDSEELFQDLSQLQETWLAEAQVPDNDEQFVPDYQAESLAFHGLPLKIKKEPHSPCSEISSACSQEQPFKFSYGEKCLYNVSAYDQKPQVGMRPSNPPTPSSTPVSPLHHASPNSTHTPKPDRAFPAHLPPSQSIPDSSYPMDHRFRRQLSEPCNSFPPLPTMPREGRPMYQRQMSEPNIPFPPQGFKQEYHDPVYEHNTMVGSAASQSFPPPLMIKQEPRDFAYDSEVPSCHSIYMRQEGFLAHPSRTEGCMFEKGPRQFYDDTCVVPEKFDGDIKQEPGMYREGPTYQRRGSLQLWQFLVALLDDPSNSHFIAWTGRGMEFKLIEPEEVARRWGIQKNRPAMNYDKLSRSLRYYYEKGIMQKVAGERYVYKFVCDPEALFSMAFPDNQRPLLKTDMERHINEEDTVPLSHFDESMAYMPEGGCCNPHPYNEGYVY
How it was run: as §1

[8] = molecular target: T5, ETV3L (Homo sapiens, UniProt Q6ZN32 1-361)
T5 sequence: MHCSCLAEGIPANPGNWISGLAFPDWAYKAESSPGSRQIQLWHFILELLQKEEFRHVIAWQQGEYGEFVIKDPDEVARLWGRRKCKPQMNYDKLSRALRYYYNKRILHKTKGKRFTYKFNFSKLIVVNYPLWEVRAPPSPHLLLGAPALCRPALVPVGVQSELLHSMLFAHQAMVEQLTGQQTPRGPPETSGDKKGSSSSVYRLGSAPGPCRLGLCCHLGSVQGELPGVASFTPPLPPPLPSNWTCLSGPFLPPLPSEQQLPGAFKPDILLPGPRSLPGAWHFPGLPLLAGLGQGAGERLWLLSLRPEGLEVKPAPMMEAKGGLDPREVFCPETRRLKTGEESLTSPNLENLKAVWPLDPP
How it was run: as §1

[9] = molecular target: T6, ETS2 (Homo sapiens, UniProt P15036 1-469)
T6 sequence: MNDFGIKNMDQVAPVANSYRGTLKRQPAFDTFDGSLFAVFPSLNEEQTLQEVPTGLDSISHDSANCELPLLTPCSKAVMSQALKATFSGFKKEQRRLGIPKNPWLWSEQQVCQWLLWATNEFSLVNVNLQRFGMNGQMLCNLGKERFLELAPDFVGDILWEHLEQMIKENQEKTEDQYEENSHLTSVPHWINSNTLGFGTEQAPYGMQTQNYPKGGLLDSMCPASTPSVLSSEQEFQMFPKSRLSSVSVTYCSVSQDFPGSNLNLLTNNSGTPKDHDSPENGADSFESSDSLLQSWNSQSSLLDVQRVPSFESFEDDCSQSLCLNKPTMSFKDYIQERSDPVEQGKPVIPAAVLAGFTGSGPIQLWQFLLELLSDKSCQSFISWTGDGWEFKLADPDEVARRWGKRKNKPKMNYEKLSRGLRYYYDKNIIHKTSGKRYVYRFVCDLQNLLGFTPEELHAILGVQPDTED
How it was run: as §1

[10] = molecular target: T7, SPDEF (Homo sapiens, UniProt O95238 1-335)
T7 sequence: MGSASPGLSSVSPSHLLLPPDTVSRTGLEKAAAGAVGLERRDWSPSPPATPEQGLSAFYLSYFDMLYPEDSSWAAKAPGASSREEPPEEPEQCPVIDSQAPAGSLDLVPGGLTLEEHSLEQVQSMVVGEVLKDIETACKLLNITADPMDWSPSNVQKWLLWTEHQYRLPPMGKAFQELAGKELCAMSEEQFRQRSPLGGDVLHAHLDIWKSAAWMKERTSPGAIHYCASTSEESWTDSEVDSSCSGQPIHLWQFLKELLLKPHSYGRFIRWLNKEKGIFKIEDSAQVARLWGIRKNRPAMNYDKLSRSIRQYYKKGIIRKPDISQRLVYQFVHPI
How it was run: as §1

[11] = molecular target: T8, ETV7 (Homo sapiens, UniProt Q9Y603 1-341)
T8 sequence: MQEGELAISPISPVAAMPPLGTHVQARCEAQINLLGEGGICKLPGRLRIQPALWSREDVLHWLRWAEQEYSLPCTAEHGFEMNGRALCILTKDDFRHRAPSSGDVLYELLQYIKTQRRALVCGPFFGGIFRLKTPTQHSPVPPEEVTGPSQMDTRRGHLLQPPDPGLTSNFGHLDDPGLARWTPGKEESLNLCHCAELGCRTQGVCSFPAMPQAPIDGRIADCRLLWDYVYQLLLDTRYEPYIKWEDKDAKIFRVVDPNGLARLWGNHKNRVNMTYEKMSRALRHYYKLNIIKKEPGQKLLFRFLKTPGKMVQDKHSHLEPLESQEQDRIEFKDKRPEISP
How it was run: as §1

[12] = molecular target: T9, ETV3 (Homo sapiens, UniProt P41162-2 1-143)
T9 sequence: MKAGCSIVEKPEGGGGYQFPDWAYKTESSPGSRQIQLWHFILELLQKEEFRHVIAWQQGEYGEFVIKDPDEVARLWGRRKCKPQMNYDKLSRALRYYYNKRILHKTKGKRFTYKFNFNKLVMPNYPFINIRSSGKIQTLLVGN
How it was run: as §1

Sequence: GGATCT
- binding signal [1]: 1.07 fold enrichment (6-mer frequency, TF over GST control)
- binding signal [2]: 1.02 fold enrichment (6-mer frequency, TF over GST control)
- binding signal [3]: 1.01 fold enrichment (6-mer frequency, TF over GST control)
- binding signal [4]: 1.02 fold enrichment (6-mer frequency, TF over GST control)
- binding signal [5]: 1.01 fold enrichment (6-mer frequency, TF over GST control)
- binding signal [6]: 1.02 fold enrichment (6-mer frequency, TF over GST control)
- binding signal [7]: 1.03 fold enrichment (6-mer frequency, TF over GST control)
- binding signal [8]: 1.06 fold enrichment (6-mer frequency, TF over GST control)
- binding signal [9]: 1 fold enrichment (6-mer frequency, TF over GST control)
- binding signal [10]: 1.54 fold enrichment (6-mer frequency, TF over GST control)
- binding signal [11]: 1.07 fold enrichment (6-mer frequency, TF over GST control)
- binding signal [12]: 1.08 fold enrichment (6-mer frequency, TF over GST control)
